Laboratory results from PubChem BioAssay (EPA / NIEHS).
Active and inactive are the calls of the source. How the source made its calls: active means hit-call score of the fitted dose curve at least 0.9, where 1 is the maximum; inactive means score below 0.9.

Experiments:
Settings in all cases: mRNA level, 48 h; actives raise or lower the signal
[1] = read-out: Apolipoprotein A-V (APOA5) gene, APOA5 (gene 116519); experiment: LTEA_HepaRG_APOA5: Life Technologies and Expression Analysis (LTEA) Assay for Apolipoprotein A-V (APOA5) gene using HepaRG (AID 2283474)
In short: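 Readout is APOA5 transcript level by qRT-PCR on Fluidigm dynamic arrays, normalized to three housekeeping genes. HepaRG cultures received chemicals for 48 h at up to 100 uM (half-log steps, 0.5% DMSO), with gain or loss scored relative to DMSO.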

[2] = read-out: Apoptosis regulator Bcl-2 (Homo sapiens) (UniProt P10415); experiment: LTEA_HepaRG_BCL2: Life Technologies and Expression Analysis (LTEA) Assay for Bcl-2 gene using HepaRG (AID 2283475)
In short: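 Each chemical was tested in duplicate on HepaRG cultures held in serum-free induction medium for 48 h, highest concentration 100 uM with half-log dilutions. Transcript levels came from multiplexed qRT-PCR, normalised to housekeeping genes; activity was scored in either direction relative to DMSO.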

[3] = read-out: Bcl-2 (BID) gene, BID (gene 637); experiment: LTEA_HepaRG_BID: Life Technologies and Expression Analysis (LTEA) Assay for Bcl-2 (BID) gene using HepaRG (AID 2283476)
In short: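 Assay used HepaRG hepatic cells treated 48 h in serum-free medium with half-log dilutions from 100 uM. Endpoint: BID mRNA, qRT-PCR, normalized to ACTB/GAPDH/POLR2A.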

Caspase-3 (Homo sapiens) = Caspase-3 (Homo sapiens) (UniProt P42574); experiment: LTEA_HepaRG_CASP3: Life Technologies and Expression Analysis (LTEA) Assay for cysteine-aspartic acid protease (CASP3) using HepaRG (AID 2283477)
In short: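 Read-out is CASP3 mRNA level by TaqMan qRT-PCR in human HepaRG cells after 48 h chemical exposure. Eight half-log concentrations topping at 100 uM were tested in 0.5% DMSO; gain or loss was fitted relative to DMSO.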

[4] = read-out: Cytochrome P450 (CYP24A1), CYP24A1 (gene 1591); experiment: LTEA_HepaRG_CYP24A1: Life Technologies and Expression Analysis (LTEA) Assay for Cytochrome P450 (CYP24A1) using HepaRG (AID 2283478)
In short: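 HepaRG, 48 h chemical exposure, 8-pt half-log CRC from 100 uM, 0.5% DMSO vehicle, duplicates. Endpoint: CYP24A1 mRNA by Fluidigm TaqMan qRT-PCR, normalized ACTB/GAPDH/POLR2A; gain/loss fit vs DMSO.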

[5] = read-out: Cytochrome P450 (CYP1A2), CYP1A2 (gene 1544); experiment: LTEA_HepaRG_CYP1A2: Life Technologies and Expression Analysis (LTEA) Assay for Cytochrome P450 (CYP1A2) using HepaRG (AID 2283479)
In short: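 CYP1A2 transcript induction or loss, quantified by Fluidigm qRT-PCR against three housekeeping genes, was fitted bidirectionally against 0.5% DMSO controls. Human HepaRG cells received eight half-log concentrations from 100 uM over 48 h.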

[6] = read-out: cysteine-aspartic acid protease (CASP8), CASP8 (gene 841); experiment: LTEA_HepaRG_CASP8: Life Technologies and Expression Analysis (LTEA) Assay for cysteine-aspartic acid protease (CASP8) using HepaRG (AID 2283480)
In short: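 qRT-PCR readout of CASP8 mRNA, normalized to three housekeeping genes, after 48 h chemical exposure of HepaRG cells; 8-point half-log series, top 100 uM, 0.5% DMSO vehicle. Bidirectional curve fitting against DMSO baseline.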

[7] = read-out: Cytochrome P450 (CYP2B6), CYP2B6 (gene 1555); experiment: LTEA_HepaRG_CYP2B6: Life Technologies and Expression Analysis (LTEA) Assay for Cytochrome P450 (CYP2B6) using HepaRG (AID 2283481)
In short: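 HepaRG cells plated 48 h, switched to serum-free induction medium, then dosed 48 h (8 points, half-log from 100 uM, 0.5% DMSO). RNA isolated; CYP2B6 expression measured by qRT-PCR; gain or loss fitted relative to DMSO.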

[8] = read-out: Cytochrome P450 2C19 (Homo sapiens) (UniProt P33261); experiment: LTEA_HepaRG_CYP2C19: Life Technologies and Expression Analysis (LTEA) Assay for CYP2C19 using HepaRG (AID 2283482)
In short: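 Transcript levels of CYP2C19 were quantified by qRT-PCR after HepaRG cells were treated for 48 hours with test chemicals up to 100 uM (eight half-log concentrations, 0.5% DMSO vehicle). Gain or loss of signal was fitted relative to DMSO.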

CYP2C8 (gene 1558) = experiment: LTEA_HepaRG_CYP2C8: Life Technologies and Expression Analysis (LTEA) Assay for CYP2C8 using HepaRG (AID 2283483)
In short: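 HepaRG (human liver line), 48 h chemical exposure, 8-pt half-log series from 100 uM, 0.5% DMSO vehicle. Readout: CYP2C8 transcript by qRT-PCR, housekeeping-normalized. Bidirectional fit vs DMSO baseline.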

CYP2C9 (gene 1559) = experiment: LTEA_HepaRG_CYP2C9: Life Technologies and Expression Analysis (LTEA) Assay for CYP2C9 using HepaRG (AID 2283484)
In short: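 HepaRG, 48 h dosing, 8-pt half-log series, top 100 uM, 0.5% DMSO vehicle. Read-out: CYP2C9 transcript by TaqMan qRT-PCR, housekeeping-normalized (ACTB/GAPDH/POLR2A). Gain or loss fitted vs DMSO baseline.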

CYP2E1 (gene 1571) = experiment: LTEA_HepaRG_CYP2E1: Life Technologies and Expression Analysis (LTEA) Assay for CYP2E1 using HepaRG (AID 2283485)
In short: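 Assay uses 48 h exposure of HepaRG hepatic cells, eight concentrations to 100 uM. Expression of CYP2E1 is quantified by TaqMan qRT-PCR with ACTB, GAPDH and POLR2A normalization; curves fitted in both directions relative to vehicle.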

CYP4A11 (gene 1579) = experiment: LTEA_HepaRG_CYP4A11: Life Technologies and Expression Analysis (LTEA) Assay for CYP4A11 using HepaRG (AID 2283486)
In short: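 HepaRG, 48 h chem exposure, 8 conc (100 uM top, half-log), 0.5% DMSO vehicle; qRT-PCR readout, housekeeping-gene normalized; bidirectional curve fit vs DMSO baseline.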

[9] = read-out: Cytochrome P450 3A4 (Homo sapiens) (UniProt P08684); experiment: LTEA_HepaRG_CYP3A4: Life Technologies and Expression Analysis (LTEA) Assay for CYP3A4 using HepaRG (AID 2283487)
In short: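 CYP3A4 transcript measured by TaqMan qRT-PCR and normalized to three housekeeping genes after 48 h chemical exposure of human HepaRG cells. Top concentration 100 uM, half-log steps, 0.5% DMSO vehicle; gain or loss fitted against DMSO baseline.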

[10] = read-out: DNA damage-inducible transcript 3 (DDIT3), DDIT3 (gene 1649); experiment: LTEA_HepaRG_DDIT3: Life Technologies and Expression Analysis (LTEA) Assay for DNA damage-inducible transcript 3 (DDIT3) using HepaRG (AID 2283488)
In short: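 Eight-point concentration-response (100 uM highest, half-log dilutions) in HepaRG, 48 h, duplicate wells. Endpoint: qRT-PCR mRNA, normalized (ACTB, GAPDH, POLR2A), bidirectional fitting with DMSO as baseline.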

[11] = read-out: Pro-epidermal growth factor (Homo sapiens) (UniProt P01133); experiment: LTEA_HepaRG_EGF: Life Technologies and Expression Analysis (LTEA) Assay for Epidermal growth factor (EGF) using HepaRG (AID 2283489)
In short: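 HepaRG, 48 h dosing, 100 uM top, half-log x8, 0.5% DMSO. Readout: TaqMan qRT-PCR (Fluidigm array), housekeeping-normalized. Gain or loss of signal fit vs DMSO.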

[12] = read-out: Ezrin (EZR), EZR (gene 7430); experiment: LTEA_HepaRG_EZR: Life Technologies and Expression Analysis (LTEA) Assay for Ezrin (EZR) using HepaRG (AID 2283491)
In short: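 HepaRG, 48 h chemical exposure, 8-pt half-log series from 100 uM, 0.5% DMSO vehicle, duplicates. Read-out: EZR mRNA by TaqMan qRT-PCR (Fluidigm array), housekeeping-normalized; bidirectional curve fit vs DMSO baseline.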

CYP3A5 (gene 1577) = experiment: LTEA_HepaRG_CYP3A5: Life Technologies and Expression Analysis (LTEA) Assay for CYP3A5 using HepaRG (AID 2283493)
In short: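 Readout was CYP3A5 mRNA by qRT-PCR. HepaRG cultures were exposed for 48 h in serum-free induction medium to chemicals at up to 100 uM, and responses were fitted in both directions relative to DMSO vehicle.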

[13] = read-out: Early growth response protein 1 (EGR1) transcription factor, EGR1 (gene 1958); experiment: LTEA_HepaRG_EGR1: Life Technologies and Expression Analysis (LTEA) Assay for Early growth response protein 1 (EGR1) transcription factor using HepaRG (AID 2283490)
In short: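 HepaRG, 48 h exposure, 8-pt half-log series from 100 uM, 0.5% DMSO vehicle; EGR1 transcript by TaqMan qRT-PCR (Fluidigm array), housekeeping-normalized; bidirectional fit relative to DMSO baseline.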

[14] = read-out: Cytochrome P450 3A7 (Homo sapiens) (UniProt P24462); experiment: LTEA_HepaRG_CYP3A7: Life Technologies and Expression Analysis (LTEA) Assay for CYP3A7 using HepaRG (AID 2283492)
In short: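 Human HepaRG liver cells, 48 h post-plating, switched to serum-free induction medium and exposed in duplicate for 48 h. Dosing: 100 uM top, half-log dilutions, 8 points, 0.5% DMSO vehicle. Read-out: CYP3A7 mRNA, gain or loss fitted against DMSO baseline.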

Measured: AC50

Sequence of Caspase-3 (Homo sapiens) (P42574 whole entry, looked up): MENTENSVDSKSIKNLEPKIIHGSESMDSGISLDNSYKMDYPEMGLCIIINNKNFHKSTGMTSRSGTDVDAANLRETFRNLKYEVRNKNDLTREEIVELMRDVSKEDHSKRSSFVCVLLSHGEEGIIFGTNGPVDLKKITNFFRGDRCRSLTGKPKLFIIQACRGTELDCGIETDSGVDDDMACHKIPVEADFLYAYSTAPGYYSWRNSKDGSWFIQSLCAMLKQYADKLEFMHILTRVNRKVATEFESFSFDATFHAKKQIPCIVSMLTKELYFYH
Sequence of Cytochrome P450 3A4 (Homo sapiens) (P08684 whole entry, looked up): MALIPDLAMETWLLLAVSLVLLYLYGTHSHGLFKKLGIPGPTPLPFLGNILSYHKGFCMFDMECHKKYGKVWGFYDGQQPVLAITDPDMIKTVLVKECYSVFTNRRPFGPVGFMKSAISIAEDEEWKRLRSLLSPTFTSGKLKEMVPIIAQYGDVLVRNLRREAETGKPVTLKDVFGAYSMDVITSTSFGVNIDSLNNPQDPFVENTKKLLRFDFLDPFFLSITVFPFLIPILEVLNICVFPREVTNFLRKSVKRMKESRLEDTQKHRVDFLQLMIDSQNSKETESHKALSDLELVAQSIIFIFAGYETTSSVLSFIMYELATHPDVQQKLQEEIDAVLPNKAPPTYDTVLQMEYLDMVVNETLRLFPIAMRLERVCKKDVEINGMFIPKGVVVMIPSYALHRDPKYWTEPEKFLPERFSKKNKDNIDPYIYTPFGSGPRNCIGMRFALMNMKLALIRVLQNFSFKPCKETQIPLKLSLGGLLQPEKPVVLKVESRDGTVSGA
Sequence of Apoptosis regulator Bcl-2 (Homo sapiens) (P10415 whole entry, looked up): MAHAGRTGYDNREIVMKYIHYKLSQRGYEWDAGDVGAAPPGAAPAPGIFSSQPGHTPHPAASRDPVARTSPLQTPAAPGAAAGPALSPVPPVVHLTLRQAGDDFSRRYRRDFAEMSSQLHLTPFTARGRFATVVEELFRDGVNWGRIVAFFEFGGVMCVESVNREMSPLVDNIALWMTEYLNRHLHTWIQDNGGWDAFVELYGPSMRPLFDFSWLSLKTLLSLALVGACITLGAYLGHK
Sequence of Cytochrome P450 2C19 (Homo sapiens) (P33261 whole entry, looked up): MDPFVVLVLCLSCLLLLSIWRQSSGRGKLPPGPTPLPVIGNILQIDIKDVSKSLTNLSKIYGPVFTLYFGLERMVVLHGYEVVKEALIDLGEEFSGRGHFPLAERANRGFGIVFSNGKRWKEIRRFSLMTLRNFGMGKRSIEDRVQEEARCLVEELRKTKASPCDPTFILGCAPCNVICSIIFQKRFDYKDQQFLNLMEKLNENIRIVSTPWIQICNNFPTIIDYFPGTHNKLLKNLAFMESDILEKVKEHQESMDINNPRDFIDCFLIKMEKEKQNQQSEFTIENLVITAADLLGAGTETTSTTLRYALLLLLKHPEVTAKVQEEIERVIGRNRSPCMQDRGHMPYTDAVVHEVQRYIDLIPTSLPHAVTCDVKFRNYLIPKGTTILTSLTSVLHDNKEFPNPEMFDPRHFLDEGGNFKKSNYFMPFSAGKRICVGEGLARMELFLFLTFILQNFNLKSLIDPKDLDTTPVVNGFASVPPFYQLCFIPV
Sequence of Cytochrome P450 3A7 (Homo sapiens) (P24462 whole entry, looked up): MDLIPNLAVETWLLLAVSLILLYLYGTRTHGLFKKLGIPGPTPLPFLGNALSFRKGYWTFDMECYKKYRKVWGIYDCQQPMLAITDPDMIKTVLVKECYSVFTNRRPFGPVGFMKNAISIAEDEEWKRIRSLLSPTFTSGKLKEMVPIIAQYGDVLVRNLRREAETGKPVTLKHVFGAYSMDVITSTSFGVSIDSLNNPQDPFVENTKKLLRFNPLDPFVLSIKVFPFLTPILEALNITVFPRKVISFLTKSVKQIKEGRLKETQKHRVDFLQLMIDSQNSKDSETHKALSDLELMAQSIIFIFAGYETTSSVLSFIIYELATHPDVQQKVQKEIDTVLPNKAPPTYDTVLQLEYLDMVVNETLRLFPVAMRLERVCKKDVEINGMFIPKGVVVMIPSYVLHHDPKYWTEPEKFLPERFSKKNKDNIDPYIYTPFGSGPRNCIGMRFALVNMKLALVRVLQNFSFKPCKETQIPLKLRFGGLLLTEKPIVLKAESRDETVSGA

CCCCCOC(=O)c1ccccc1C(=O)OCCCCC
active: CYP4A11 (gene 1579) 50 µM
not listed: [13] | [14]
inactive: all other assays above

ClC1=C(Cl)[C@]2(Cl)[C@H]3[C@H]([C@@H]4C=C[C@H]3C4)[C@@]1(Cl)C2(Cl)Cl
active: [7] 2.2 µM | [8] 3.63 µM | CYP2C8 (gene 1558) 1.45 µM | CYP2E1 (gene 1571) 23 µM | CYP4A11 (gene 1579) 29.6 µM | [9] 4.36 µM
not listed: [14]
inactive: all other assays above

CS(=O)(=O)NC(=O)c1cc(Oc2ccc(C(F)(F)F)cc2Cl)ccc1[N+](=O)[O-]
active: [7] 3.63 µM | [8] 1.52 µM | CYP2C8 (gene 1558) 1.76 µM | CYP2E1 (gene 1571) 9.92 µM | CYP4A11 (gene 1579) 2.84 µM | [9] 1.23 µM
not listed: [13] | [14]
inactive: all other assays above

Cc1ccc(N)cc1
active: [7] 16.5 µM
not listed: [13] | [14]
inactive: all other assays above

O=C(Oc1ccc(Br)cc1)N1CCN2CCC1CC2
active: [5] 66.7 µM | [7] 6.42 µM | [8] 15.2 µM | CYP2E1 (gene 1571) 63.8 µM | CYP4A11 (gene 1579) 34.9 µM | [9] 33.3 µM
not listed: [13]
inactive: all other assays above

OCCCBr
active: [7] 40.8 µM
not listed: [13]
inactive: all other assays above

COC(=O)c1ccccc1N
inactive: all assays above

CCCCCCCCOC(=O)c1ccc(C(=O)OCCCCCCCC)c(C(=O)OCCCCCCCC)c1
active: [5] 50.5 µM | [7] 22.4 µM
not listed: [14]
inactive: all other assays above

Clc1ccccc1Cl
not listed: [13] | [14]
inactive: all other assays above

O=P(OCCCl)(OCCCl)OCCCl
active: [7] 10.2 µM | CYP2E1 (gene 1571) 25.7 µM
not listed: [13] | [14]
inactive: all other assays above

ClC1=C(Cl)C2(Cl)C3C(Cl)C=CC3C1(Cl)C2(Cl)Cl (configuration not stated)
active: [7] 0.67 µM | [8] 2.22 µM | CYP2E1 (gene 1571) 7.54 µM | CYP4A11 (gene 1579) 16.1 µM | [9] 0.927 µM
inactive: all other assays above

O=[N+]([O-])C(Br)(CO)CO
not listed: [14]
inactive: all other assays above

CCCCCCCCn1sccc1=O
active: [1] 82.9 µM | [7] 87 µM | [8] 81.8 µM | CYP2C8 (gene 1558) 85.9 µM | CYP2C9 (gene 1559) 85.3 µM | CYP2E1 (gene 1571) 84.2 µM | CYP4A11 (gene 1579) 91.1 µM | [9] 81.4 µM | CYP3A5 (gene 1577) 83.1 µM
not listed: [14]
inactive: all other assays above

O=C(N[C@H](c1ccccc1)[C@@H]1CN2CCC1CC2)c1c(Cl)ccc(C(F)(F)F)c1Cl
inactive: [2] | [3] | [4] | CYP2C8 (gene 1558) | CYP3A5 (gene 1577)
active: [1] 72.6 µM | Caspase-3 (Homo sapiens) 70 µM | [5] 84.6 µM | [6] 73.7 µM | [7] 42 µM | [8] 75.2 µM | CYP2C9 (gene 1559) 69.5 µM | CYP2E1 (gene 1571) 44.5 µM | CYP4A11 (gene 1579) 35.4 µM | [9] 81.2 µM | [10] 36.3 µM | [11] 73.1 µM | [12] 2.42 µM
